Drawing on PubChem BioAssay AID602449 (Sanford-Burnham Center for Chemical Genomics, 2012), this text covers inhibition for 59 compounds.

The whole screen tested about 360,000 compounds, of which about 5,000 (1.4%) were called active. The full list was thinned out, with actives kept by preference. A number with no mark means an inactive call.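 How the source made its calls: active means inhibition of 50% or more, scaled per plate between neutral and stimulator controls; inactive means the rest.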

The nature of the experiment: mitochondrial permeability transition pore inhibitors, primary screen, biochemical, isolated mouse mitochondria, absorbance (AID 602449).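 Further: 0% = DMSO wells given calcium and 100% = 1 mM EGTA wells.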 To be noted: Ca2+ swelling absorbance, 30 min, at 10 µM, active compounds read high.
In the case of `O=C(Nc1nnc(SCc2c(Cl)cccc2Cl)s1)C1CCCO1` (centres undefined), the inhibition (usually the drop in the measured response relative to a control, in per cent) was -1.4%.

Regarding `CC1(C)Cc2c(cnn2-c2cccc(F)c2)C(NC(=O)c2cc[n+]([O-])cc2)C1` (centres undefined), the inhibition is -0.8%.

As for `O=C(c1ccc(N2CCOCC2)c([N+](=O)[O-])c1)N1CCN(c2ccccc2F)CC1`, the inhibition was 0%.

As for `Cc1ccc(NC(=O)Nc2nnc(-c3ccncc3)s2)cc1`, the inhibition is 77.2% (active).

For `O=C(NC1CCCC1)C1c2ccccc2OCC(=O)N1CC(F)(F)F` (centres undefined), the inhibition was -0.2%.

As for `CCCCc1ccc(NC(=O)NCc2cccnc2)cc1`, the inhibition was -0.3%.

In the case of `O=C(Nc1nc(-c2ccc3c(c2)OCO3)cs1)c1ccncc1`, the inhibition is 72.3% (active).

For the compound `CCOC(=O)C1CCN(C(=O)Cc2c(C(=O)O)[nH]c3ccccc23)CC1`, the inhibition was 0.3%.

As for `O=C(NCCc1ccc2c(c1)OCCO2)c1cc2ccccc2o1`, the inhibition was 74.2% (active).

With `COc1cc(NC(=O)Nc2ccc(C)cc2)cc([N+](=O)[O-])c1`, the inhibition is 104% (active).

With `c1ccc2cc3c(NCCN4CCOCC4)ccnc3cc2c1`, the inhibition is 1.4%.

For the compound `CCc1nc2c(=O)[nH]cnc2o1`, the inhibition is -1.8%.

With `O=C1CS(=O)CN1c1ccc(Oc2ccccc2)cc1` (centres undefined), the inhibition is 1.6%.

For the compound `CN(CC(=O)Nc1ccc(S(=O)(=O)N2CCCC2)cc1)Cc1ccc(Cl)c(Cl)c1`, the inhibition is 3.3%.

Consider `O=C(O)C(CCc1ccccn1)c1ccccc1` (centres undefined), for which the inhibition was 0.6%.

Take `O=C(CN1CCN(C(=S)NC2CCCC2)CC1)Nc1ccc(Oc2ccccc2)cc1`: the inhibition was 5.8%.

For the compound `CCOC(=O)Cn1c2c(c(-c3ccccc3OC)cc1=O)CCCC2`, the inhibition was -1.1%.

For the compound `CCc1oc(-c2ccc(OC)cc2)c(C(=O)OCCCCCO)c1C(C)OCCO` (centres undefined), the inhibition is 0.2%.

In the case of `O=c1c2[nH]c3ccc(Cl)cc3c2ncn1Cc1ccccn1`, the inhibition is 0.2%.

Regarding `CN(C(=O)Nc1ccc(Cl)cc1)n1cnc2ccccc2c1=O`, the inhibition was 55.1% (active).

With `N#CCCN(C(=S)Nc1ccc(Cl)c(Cl)c1)C1CCCCC1`, the inhibition was 64.3% (active).

As for `NC(N)=N/N=C/c1ccc(Cl)c([N+](=O)[O-])c1`, the inhibition was 90.5% (active).

Regarding `Cc1oc2cc([N+](=O)[O-])c(O)c([N+](=O)[O-])c2c1C(=O)c1ccc(Br)cc1`, the inhibition is 74.4% (active).

Turning to `Fc1cccc(Cc2c(-c3cccc(Cl)c3)nc3ccc(Br)cn23)c1`, the inhibition is 2.5%.

Consider `CC1CCCCC12NC(=O)N(CC(=O)OCC(=O)NCc1ccc(F)cc1)C2=O` (centres undefined), for which the inhibition is -0.2%.

For the compound `COc1ccc(S(=O)(=O)NCCOc2ccccc2)cc1F`, the inhibition is 0.7%.

Take `O=C(Nc1ccccc1)c1ccccc1Br`: the inhibition is -0.9%.

For the compound `Cc1ccc2c(c1)C(c1ccccc1)N(C(=O)c1ccc(S(=O)(=O)N3CCOCC3)cc1)CC(=O)N2` (centres undefined), the inhibition is -0.3%.

Regarding `Cc1ccc(S(=O)(=O)NCc2nc3ccccc3c(=O)n2N)cc1`, the inhibition was 1.2%.

As for `CN(N)c1nc(N2CCCC2)nc(N2CCCC2)n1`, the inhibition was 1.8%.

With `COc1ccc(NC(=O)CN(C)S(=O)(=O)c2ccccc2)cc1OC`, the inhibition is -0.5%.

For the compound `Cc1ccc(C(=O)OCC(=O)NC2CCCCCCC2)cc1C`, the inhibition was -1.2%.

For `Cc1cc(Cl)ccc1-c1nc(NCCN(C)C)nc2ccsc12`, the inhibition was 1.8%.

For the compound `CCCCCN(C(=O)NC(=O)Nc1ccccc1C)S(C)(=O)=O`, the inhibition is 7.5%.

As to `CC(C)C[C@H](NC(=O)C1CC(=O)N(c2ccc3c(c2)OCCO3)C1)C(=O)NC1CCCC1` (some centres undefined), the inhibition is -0.1%.

As for `O=C(c1ccc(N2CCCC2=O)cc1)N1CCN(c2ccc(C(F)(F)F)cc2[N+](=O)[O-])CC1`, the inhibition was 74.9% (active).

With `CCc1c(C)sc(NC(=O)c2cccs2)c1C(N)=O`, the inhibition is -0.6%.

As for `O=C(NNC1=C(C(=O)C(F)(F)F)CCC1)c1ccncc1`, the inhibition is 0.3%.

As for `N/C(=N\OC(=O)CCCC(=O)O)c1ncc(C(F)(F)F)cc1Cl`, the inhibition is -0.2%.

On to `CC(=O)Nc1cccc(-c2nc3ccccc3s2)c1C`, for which the inhibition is -0.5%.

As for `COc1cccc(NC(=O)CSc2nnc(Cc3ccc(OC)c(OC)c3)o2)c1`, the inhibition was -0.5%.

For `O=C(c1ccccn1)c1ncc(C(F)(F)F)cc1Cl`, the inhibition is -0.8%.

`O=C1CC(c2ccccc2)=NN1c1ccc([N+](=O)[O-])cc1`: the inhibition is 91.3% (active).

Take `Cc1cccc(NS(=O)(=O)c2ccc([N+](=O)[O-])cc2)n1`: the inhibition is 0.2%.

With `COc1ccc(CNC(=O)C(=O)N2CCC3(CC2)OCCN3S(=O)(=O)c2ccc(C)cc2)cc1`, the inhibition is 0.1%.

Turning to `Cc1cc(C)n2c(NCc3ccccc3)c(CC(C)C)nc2n1`, the inhibition is 0.4%.

Consider `Cc1nn(C)cc1CNC(=O)Nc1ccc(Cl)cc1`, for which the inhibition was 92.2% (active).

With `C=C1c2c(Cl)ccc(O)c2C(O)=C2C(=O)[C@]3(O)C(O)=C(C(N)=O)C(=O)[C@@H](N(C)C)[C@@H]3[C@@H](O)C12` (some centres undefined), the inhibition is 80.1% (active).

Turning to `COC(=O)c1ccc(Sc2ccc(F)cc2)c(N)c1`, the inhibition was -3%.

For the compound `CC(=O)Nc1ccc(OCC(O)CN2CCN(c3ccccc3Cl)CC2)cc1` (centres undefined), the inhibition is -1.1%.

As for `CCC(C)N1C(=O)S/C(=C/c2ccc(Sc3nc4ccccc4[nH]3)o2)C1=O` (centres undefined), the inhibition is 91.9% (active).

As to `CCc1ccc(C(=O)CSc2nnc(C)c(=O)[nH]2)cc1`, the inhibition is 0.8%.

With `CCOc1ccc(C(O)Cn2c(=N)n(CCN3CCCCC3)c3ccccc32)cc1` (centres undefined), the inhibition was 3.5%.

Turning to `COC(=O)c1sccc1NS(=O)(=O)c1ccc(F)cc1F`, the inhibition was 1.6%.

In the case of `O=C(Nc1ccccc1Cc1ccccc1)c1ccc2c(c1)SC1=NS(=O)(=O)CCN12`, the inhibition was 1.9%.

`COc1ccc(NC(=O)COC(=O)c2ccc(NS(=O)(=O)/C=C/c3ccccc3)cc2)cc1`: the inhibition is -9%.

Turning to `COc1ccc(S(=O)(=O)Nc2ccc3oc(C)c(C(C)=O)c3c2)cc1`, the inhibition is 93.4% (active).

For the compound `Cc1ccc(C(=O)NCC(=O)O)s1`, the inhibition was -1.7%.

On to `COc1cc(C)c(Cl)cc1S(=O)(=O)n1ccnc1`, for which the inhibition is 0.5%.
